Screening data: PubChem BioAssay, National Center for Advancing Translational Sciences (NCATS)
Rows were chosen to be rich in hits. Some 7.1% of all compounds tested hit in one or more screens of this group.
SW480 rerep: A quantitative high throughput screen for small molecules that induce DNA re-replication in SW480 colon adenocarcinoma cells. SW480 DNA re-replication, Hoechst DNA content imaging, 48 h. Potency, µM (titrated, usually from 46.1 µM), inactives show at the highest dose re-replication activation, most hits filed as activators. 340,000 compounds, 1.8% hits; also: potency is read from the fitted curve at half-maximal effect; % of control where 0% means no effect; nearly all actives have a fitted effect of over 55% in size
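Treated cells incubate 48 hr (37 C, 5% CO2), are stained 40 min with Hoechst, and nuclear fluorescence is enumerated; a rise in nuclei with high DNA signal marks re-replication.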
ATXN2 expr inh: Primary qHTS for Inhibitors of ATXN expression; HEK-293 ATXN2-luciferase reporter, luminescence, 24 h; AID 1745845, 2022; Potency, µM (doses to about 57 µM), for inactives: at the highest dose activity change, negative = inhibition, hits mostly inhibitors; 360,000 compounds, 0.72% hits; also: potency is read from the fitted curve at half-maximal effect; % is scaled to controls: 0 for no effect and ±100 for the full control effect; nearly all actives have a fitted effect of over 55% in size
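qHTS (up to 57 uM final) was run with 24 h compound exposure of reporter cells at 37 °C. Each well was multiplexed: SteadyGlo luminescence measured ATXN2-luciferase expression after a fluorogenic Gly-Phe-AFC viability readout (25 uM final).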
IL-1B inflam inh: qHTS for Inhibitors of Inflammasome Signaling: IL-1-beta AlphaLISA Primary Screen. THP-1 LPS/ATP IL-1B secretion, AlphaLISA, 16 h; stronger effect = lower value. activity change, % at 57.5 µM. 360,000 compounds, 4.7% hits. AID 743279, 2014; in the data active = activity change below about -50%; inconclusive = mostly about -30% to -49%; also: % is scaled to controls: 0 for no effect and ±100 for the full control effect
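THP-1 cells pretreated 1 hr with compounds (up to 57.5 uM final), then stimulated with LPS (250 ng/mL final) plus ATP (1.25 mM final); secreted IL-1B measured by AlphaLISA after 16 hr, decreased signal indicating inhibition.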
ATXN viability: Viability Counterscreen for Primary qHTS for Inhibitors of ATXN expression | S2 cells (HEK-293 line with an ATXN2-luciferase reporter) viability, CellTiter-Fluor protease fluorescence, 24 h | Potency, µM (titrated, usually from 56.7 µM), actives largely listed as cytotoxic | 400,000 compounds, 0.49% hits | AID 651635, 2014; also: potency is read from the fitted curve at half-maximal effect; nearly all actives have a fitted effect of over 40% in size
PINK1 modulator: A Quantitative High throughput Screen to Identify Chemical Modulators of PINK1 Expression | PINK1 immunofluorescence, high-content cytometry, 24 h | Potency, µM (highest dose often 76.6 µM), inactives show at the highest dose activation (PINK1 increase), usual class: activators | 410,000 compounds, 0.2% hits; active = well fitted activation curve with a large enough effect; inconclusive = small, poorly fitted or top-dose-only effect; cell line not stated here; also: potency is read from the fitted curve at half-maximal effect; % of control where 0% means no effect; nearly all actives have a fitted effect of over 65% in size
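Compound titrations (5 concentrations, 24 h) on a stable cell line; DMSO and CCCP controls. Endpoint: fixed-cell PINK1 immunofluorescence with mitochondrial, cell and nuclear markers, scanned by microplate cytometer.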
MCF10A rereplic: A quantitative high throughput screen for small molecules that induce DNA re-replication in MCF 10a normal breast cells | 350,000 compounds, 2.9% hits | MCF 10A DNA re-replication, Hoechst nuclear intensity, 48 h | Potency, µM (series often up to 46.1 µM), without a hit: at the top dose activity, positive = re-replication, hits mostly activators; also: potency is read from the fitted curve at half-maximal effect; % of control where 0% means no effect; nearly all actives have a fitted effect of over 50% in size
Starred values were filed as active, the others as inactive; i = inactive; ? = inconclusive; nt = no result given; [ ] = another dose, or the depositor's remark. Unless noted, calls follow the shape of the dose curve; as a rule, active = well fitted curve in the direction sought with a large enough effect; inconclusive = small, poorly fitted or top-dose-only effect, or another doubt; inactive = no such curve, though single readings can be large; an effect the other way counts as inactive or inconclusive.

SMILES	SW480 rerep	ATXN2 expr inh	IL-1B inflam inh	ATXN viability	PINK1 modulator	MCF10A rereplic
CCCCNCc1cc(Cl)c(OCCC)c(OCC)c1	?	-22.0%	-63.9*	i	-4.7%[38.3 µM]	5.8%
CCC[C@@H](CN1CCC[C@H]1CN1C(N)=NC[C@H]1C(C)C)N1C[C@@H](Cc2ccccc2)N(CCCC2CCCC2)C1=N	-42.9%	0.9%	-63.5*	i	0.6%	?
O=C(c1ccco1)N1CCCC(c2nc3c(nnn3Cc3c(Cl)cccc3Cl)c(=O)[nH]2)C1 (stereo unspecified)	-8.4%	-18.7%	18.9	i	-0.4%	-2.0%
Cc1cc(C)n(-c2ccc(C(=O)N3CCc4c(cnc(C)c4CNC(=O)c4ccccc4F)C3)cc2)n1	nt	nt	nt	i	1.6%	nt
CC(=O)c1cc(NC(=O)c2ccc([N+](=O)[O-])cc2)c(=O)oc1C	25.4%	0.4%[11.3 µM]	-17.7	i	1.2%	16.4µM*
Cc1ccc(-c2nc3ccccc3n3nnnc23)cc1	1.8%	31.3%	2.2	i	10.1%	7.4%
CCOC(=O)C1CCN(C(=O)c2ccc(Cl)c(S(=O)(=O)N3CCCC3)c2)CC1	0.6%	9.2%	11.2	i	1.1%	11.0%
S=C(Nc1ccccc1)Nc1ccc(OCc2ccc(Cl)cc2Cl)cc1	?	1µM*	-2.4	i	8.1%	i[0.0737 µM]
COc1cccc(NC(=O)Cn2c(=O)n(-c3ccccc3)c(=O)c3c4c(sc32)CCCC4)c1	nt	1.9%	nt	?	2.9%	nt
CC(=O)c1cccc(NC(=O)c2cc(-c3ccc(Cl)s3)nc3ccccc23)c1	nt	-1.6%	nt	i	-0.3%	nt
CCCOP(=O)(OCCC)c1c([N+](=O)[O-])cc(C(F)(F)F)cc1[N+](=O)[O-]	18.4µM*	0.4%	-73.4*	i	3.5%	?
Cc1nc(N2CCC(C)CC2)c2c(C)c(C(=O)Nc3cccc(C(F)(F)F)c3)sc2n1	?	nt	0.0	i	20.2%	20.6µM*
CCn1c(C(=O)NCc2ccc(C)cc2)cc2sc(Cl)cc21	nt	nt	nt	nt	0.3%	nt
CCOC(=O)c1sc2ccccc2c1S(=O)(=O)N1CCN(c2cc(C)ccc2C)CC1	nt	-4.1%	nt	i	4.2%	nt
Cc1ccc(Nc2nc3ccccc3s2)c(C)c1	-2.1%	79.5%	-61.6*	i	?	?
COc1ccc(N2CCN(CC(=O)c3ccccc3)CC2)cc1	1.6%	-5.2%	6.3	?	0.7%	5.9%
CCOc1ccc(/C=C/c2nc(C#N)c(N3CCC(C)CC3)o2)cc1	nt	nt	nt	nt	10.7%	nt
CC(C)c1ccc(C(O)P(=O)(OC2CCCCC2)OC2CCCCC2)cc1 (stereo unspecified)	?	nt	-91.9*	31.6µM*	-1.1%	20.6µM*
O=C(NCCOc1ccccc1)C1Nc2ccc(C(F)(F)F)cc2C2c3ccccc3CC12 (stereo unspecified)	1.8%	-36.7%	-74.0*	i	7.6%	?
CC(=O)N1CCc2c(sc3c2c(=O)n(-c2ccc(C)cc2)c(=O)n3Cc2ccccc2C)C1	nt	-30.8%	nt	?	2.9%	nt
CC(C)n1c(-c2ccc(N(C)C)cc2)nc2ccccc21	-4.6%	52.2%	-13.1	?	?	5.3%
COc1ccc(C(=O)/C(=C/O)N=Nc2ccc(F)cc2)cc1	?	?	-98.5*	22.4µM*	?	?
Cc1ccc(N(C)C(=O)C2CCN(S(=O)(=O)c3cn(C)cn3)CC2)cc1	nt	nt	nt	nt	-1.5%	nt
COc1ccc(C)cc1NC(=O)CSc1nc2scc(C)c2c(=O)[nH]1	?	-2.2%	23.2	i	15.0%	18.4µM*
COc1ccc(CCNC(=O)/C=C\c2ccccc2)cc1OC	-0.8%	2.2%	25.3	i	-0.2%	4.8%
SMILES	SW480 rerep	ATXN2 expr inh	IL-1B inflam inh	ATXN viability	PINK1 modulator	MCF10A rereplic
Cc1ccc(-c2c(C)n3c4c(=O)n(C)c(=O)n(C)c4nc3n2CCCO)cc1	nt	25.1µM*	nt	28.2µM*	1.9%	nt
COC(=O)c1c(N)n(-c2ccc(NC(C)=O)cc2)c2nc3ccccc3nc12	-4.7%	-16.7%	-52.2*	i	2.7%	0.1%
O=C(/C=C/c1ccc(Cl)cc1Cl)NCCSCc1ccccc1	0.6%	13.1%	-95.5*	i	?	?
Cc1cc(C)nc(NN=CC2=C(N3CCOCC3)/C(=C/c3ccc(Cl)cc3)CC2)n1	20.6µM*	-11.1%	-27.0	i	8.6%	?
CCc1c(C)nc2ncnn2c1N1CCC(C(=O)Nc2ccc(C)cc2)CC1	5.0%	?	-7.7	i	?	-3.9%
O=S(=O)(O)c1ccc(N2N=C(c3ccccc3)CC2c2ccccc2)cc1 (stereo unspecified)	14.6µM*	7.8%	-3.8	nt	0.4%	15.2%
CN(C)CCNC(=O)Cc1ccc(NC(=O)N2CCCCc3ccccc32)cc1	nt	0.2%	nt	i	-1.9%	nt
COc1cc2c(oc(=O)c3cc(C)cc(OC)c32)c2c(C3OC(C)C(O)C(C)(O)C3O)ccc(O)c12 (stereo unspecified)	?	0.0%	-100.7*	?	-5.6%	5.6%
CN1CCN(C(=O)CCCN2C(=O)/C(=C/c3ccccc3)SC2=S)CC1	?	-31.7%	-96.9*	?	2.0%	?
Cc1ccccc1CN1C(=O)c2ccccc2S(=O)(=O)c2ccc(C(=O)OCC3CCCO3)cc21 (stereo unspecified)	nt	2.2%	nt	i	2.4%	nt
CCN1CCC(O)(C#Cc2ccccc2)CC1	15.5%	8.9%	45.0	i	1.6%	2.0%
O=C(/C=C/c1ccncc1)c1ccc2c(c1)OCCO2	?	-8.4%	-97.6*	?	-1.4%	?
COC(=O)CC1Oc2ccc(C)cc2-n2cc(-c3ccc(F)cc3)nc21 (stereo unspecified)	nt	-5.8%	nt	i	3.8%	nt
CCOC(=O)c1ccccc1NC(=O)CSc1ncc2c(n1)-c1ccccc1N(CC)S2(=O)=O	nt	-3.0%	nt	?	1.6%	nt
